From PubChem BioAssay (EPA / NIEHS)
Records with an inconclusive call do not appear. Active and inactive are the calls of the source. How the source made its calls: active means hit-call score of the fitted dose curve at least 0.9, where 1 is the maximum; inconclusive means response in the unintended direction; inactive means score below 0.9.

Target: Peroxisome proliferator-activated receptor gamma (Homo sapiens) (UniProt P37231)
Experiment: OT_PPARg_PPARgSRC1_0480: Odyssey Thera (OT) 8-hour Protein-Complementation Assay for Peroxisome Proliferator-activated Receptor Gamma / SRC-1 Co-activator (AID 2283387);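 further: nuclear to cytoplasmic split Venus YFP fluorescence ratio reporting PPARg SRC-1 interaction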
Method: OT_PPARg_PPARgSRC1_0480 is a cell-based assay that uses HEK293T, a human kidney cell line, with measurements taken at 8 hours after chemical dosing in a 384-well plate.OT_PPARg_PPARgSRC1_0480 is one of one assay component(s) measured or calculated from the OT_PPARg_PPARgSRC1_0480 assay. It is designed to make measurements of protein fragment complementation, a form of binding reporter, as detected with fluorescence intensity signals by Protein-fragment Complementation technology.Data from the assay component OT_PPARg_PPARgSRC1_0480 was analyzed into 1 assay endpoint. This assay endpoint, OT_PPARg_PPARgSRC1_0480, was analyzed in the positive analysis fitting direction relative to DMSO as the negative control and baseline of activity. Using a type of binding reporter, measures of receptor for gain-of-signal activity can be used to understand the binding at the pathway-level as they relate to the gene PPARG. Furthermore, this assay endpoint can be referred to as a primary readout, because the performed assay has only produced 1 assay endpoint. To generalize the intended target to other relatable targets, this assay endpoint is annotated to the nuclear receptor intended target family, where the subfamily is non-steroidal.
The OT PPARg/SRC-1 assay assessed receptor-chemical interactions using a rapidly maturing, intensely fluorescent mutant of YFP known as Venus, rationally dissected into two separate fragments. The fragments were obtained as follows: first, fragments coding for YFP1 and YFP2 (corresponding to amino acid residues 1-158 and 159-239 of the full length YFP, respectively) were generated by oligonucleotide synthesis (Blue Heron Biotechnology), and then PCR mutagenesis was used to generate the mutant fragments IFP1 and IFP2. Fusion constructs were transfected into HEK293T cells with a (Gly4Ser)2 linker between the PPARg/SRC-1 and YFP fragment genes to facilitate complementation when interacting proteins bring fragments into close proximity. The construct is transiently transfected in HEK293T cells 48 hours prior to treatment with test compounds. Cells are seeded into optical quality 384-well poly-D-lysine coated plates in MEM alpha medium (Invitrogen) supplemented with 10 percent FBS (Gemini Bio-Products) 1 percent penicillin and 1 percent streptomycin, and grown in 37C incubator equilibrated to 5 percent CO2. Cells are allowed to adhere for 24 hours prior to treatment with compounds of interest or controls for 8 hours. Cells are fixed in 4 percent formaldehyde and stained with Draq5 (BioStatus) to identify cells and subcellular compartment boundaries prior to signal detection. 8 Images per well were acquired on an Evotec Opera at 2 wavelengths (488 and 635nm), and the ratio of fluorescence in the nucleus relative to fluorescence in the cytoplasm (N/C Ratio) in the 488nm channel was calculated for a minimum of 350 cells per image.

Sequence of Peroxisome proliferator-activated receptor gamma (Homo sapiens) (P37231 whole entry, looked up): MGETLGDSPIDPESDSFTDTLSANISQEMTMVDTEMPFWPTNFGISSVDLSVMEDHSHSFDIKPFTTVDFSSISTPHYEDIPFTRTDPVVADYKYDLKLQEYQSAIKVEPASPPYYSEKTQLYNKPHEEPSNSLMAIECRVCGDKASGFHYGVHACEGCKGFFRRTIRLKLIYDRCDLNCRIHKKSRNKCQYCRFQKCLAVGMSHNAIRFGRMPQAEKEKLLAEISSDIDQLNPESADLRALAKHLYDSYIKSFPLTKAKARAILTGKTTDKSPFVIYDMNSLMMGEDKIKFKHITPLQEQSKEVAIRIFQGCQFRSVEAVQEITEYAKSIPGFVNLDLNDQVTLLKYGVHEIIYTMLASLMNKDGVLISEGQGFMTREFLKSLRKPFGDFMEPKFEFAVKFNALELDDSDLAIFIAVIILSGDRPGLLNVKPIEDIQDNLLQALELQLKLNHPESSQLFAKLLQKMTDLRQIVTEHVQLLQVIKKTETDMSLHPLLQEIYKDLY

outcome, inactive:
O=C1NS(=O)(=O)c2ccccc21
CCCCCCCCCCCC(=O)O
CCCCc1oc2ccccc2c1C(=O)c1cc(I)c(OCCN(CC)CC)c(I)c1
CCCCC(CC)C(=O)O (centres undefined)
CN(Cc1cnc2nc(N)nc(N)c2n1)c1ccc(C(=O)N[C@@H](CCC(=O)O)C(=O)O)cc1
Cc1ccc(C)c(S(=O)(=O)O)c1
NCc1cccc(CN)c1
CCCCCCCCCCCCOC(=O)c1cc(O)c(O)c(O)c1
Cc1cc(C(=C2C=CC(=Nc3ccc(S(=O)(=O)O)cc3)C=C2)c2ccc(Nc3ccc(S(=O)(=O)O)cc3)cc2)cc(S(=O)(=O)O)c1N
Cc1cc(C(C)(C)C)c(O)c(C(C)(C)C)c1
O=S(=O)(O)c1ccccc1
O=C(CCCN1CCC(O)(c2ccc(Cl)cc2)CC1)c1ccc(F)cc1
CC(O)COc1ccccc1 (centres undefined)
OCC(CO)(CBr)CBr
CC(C)c1c(C(=O)Nc2ccccc2)c(-c2ccccc2)c(-c2ccc(F)cc2)n1CC[C@@H](O)C[C@@H](O)CC(=O)O
N=C(N)c1ccc(OCCCCCOc2ccc(C(=N)N)cc2)cc1
CCC(C)c1ccccc1O (centres undefined)
O=C(O)c1cccc(C(=O)O)n1
CCc1ccccc1O
CCCCCCC(C)(C)C(=O)O
C[C@]12CC[C@@H]3c4ccc(O)cc4CC[C@H]3[C@@H]1C[C@@H](O)[C@@H]2O
CCCCc1ccc2ccccc2c1S(=O)(=O)O
CCCCCC(C)OC(=O)COc1ccc(Cl)c2cccnc12 (centres undefined)
CCCCCCCCCC=CCC1CC(=O)OC1=O (centres undefined)
CCCCCCCCCCCC
NS(=O)(=O)O
c1cnc2c(c1)ccc1cccnc12
CCCCCCc1ccc(N)cc1
NCCN
O=C(O)C(=O)O
C=CC(C)(CCC=C(C)C)OC(C)=O (centres undefined)
CC(C)[C@@H]1CC[C@@H](C)C[C@H]1O
CC(=O)Nc1ccc(O)cc1
NC(=NCCCCCCN=C(N)/N=C(\N)Nc1ccc(Cl)cc1)/N=C(\N)Nc1ccc(Cl)cc1
